Source: PubChem BioAssay AID1345082 (National Center for Advancing Translational Sciences (NCATS), 2018)
In all, about 94,000 compounds went through this assay and about 4,000 (4.3%) were called active. A call without a number means that no potency is given here. Not shown: some 29% with an inconclusive outcome. The call rests on the fitted dose curve; in most records, active means well fitted inhibition curve with a large enough effect; inconclusive means small, poorly fitted or top-dose-only effect; inactive means no such curve, though single readings can be large or run the other way. The sample as a whole holds a higher share of actives than the screen did.

Assay: Cytotoxic Profiling in NIH 3T3 Cell Line of Diverse Libraries Using Quantitative High-Throughput Screening; further: nearly all actives have a fitted effect of over 55% in size
Settings: NIH 3T3 viability, CellTiter-Glo ATP luminescence, 48-72 h; series mostly up to 96.7 µM
Procedure, shortened: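 Cytotoxicity was measured by CellTiter-Glo ATP luminescence after 48 or 72 h compound exposure at 37 °C. Mouse NIH 3T3 fibroblasts were seeded at 400 cells/well and dosed by 23 nL pin transfer.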
Potency means the concentration at half of the fitted maximal effect.

Row | Structure (SMILES) | Potency
1 | O=C(C1CCCC1)N1CCCCC1c1nc(C2CC2)n[nH]1 (configuration not stated) | inactive
2 | CC/C=C/CC(=O)N1CCC2(CCN(Cc3cccnc3)CC2)C(CO)C1 (configuration not stated) | inactive
3 | CN(Cc1ccccc1)Cc1cn([C@H]2CO[C@H]3[C@@H]2OC[C@@H]3NS(C)(=O)=O)nn1 | inactive
4 | Cc1ccc(NS(=O)(=O)c2ccccc2)c(=O)n1CC(=O)N(C)Cc1ccccc1 | inactive
5 | CCOC(=O)N1CCC(=O)N(Cc2ccccc2)Cc2cc(OC)ccc21 | inactive
6 | Cc1cc(C)c(-c2nc3ncccc3[nH]2)[nH]1 | inactive
7 | O=C1CC(c2ccccc2)N(C(=O)CNC(=O)NCc2ccc(F)cc2)CCCCCN1 (configuration not stated) | inactive
8 | Cc1c(C(=O)N2C[C@@H](CN(C)C)C[C@H](CO)C2)n(C)c2c(C)cccc12 | inactive
9 | CCOc1ccc(NC(=O)C2(Cc3cccnc3)CCCCC(=O)N2)cc1 (configuration not stated) | inactive
10 | Cn1ncc(N2CCC(C(=O)NC3CCCC3)C2)cc1=O (configuration not stated) | inactive
11 | COC(=O)[C@@H]1Cc2ncn(Cc3ccc(OC)cc3)c2CN1S(C)(=O)=O | inactive
12 | Cc1nc(C)c(C(=O)N2CCN(C(=O)N(C)C)[C@@H]3CS(=O)(=O)C[C@@H]32)s1 | inactive
13 | CC1=C[C@@H](CNC(=O)NC(C)C)[C@H](C(C)C)C[C@H]1Cc1nnc(-c2ccncc2)o1 | 56.2 µM (active)
14 | O=C1CC2(CCN(C(=O)C3CCN(C(=O)Cc4ccc(F)cc4)CC3)CC2)Oc2ccccc2N1 | inactive
15 | COc1ccccc1N1CCN(C(=O)C[C@@H]2C[C@@H](C(C)C)[C@H](CO)C=C2C)CC1 | 100 µM (active)
16 | CC(NC(=O)c1ccc(CN2C(=O)NC3(CCOCC3)C2=O)cc1)c1ccccc1 (configuration not stated) | inactive
17 | CN(C)C[C@@H]1CN(c2ncccn2)C[C@H]1NC(=O)Cc1ccccc1Cl | inactive
18 | Cc1ccc(Nc2ccnc(N3CCCC3C(=O)N3CCC(Cc4ccccc4)CC3)n2)cc1 (configuration not stated) | 20 µM (active)
19 | COc1cccc(C(=O)Nc2ccc3c(c2)CN(Cc2ccc(OC)cc2OC)C(=O)CO3)c1 | inactive
20 | Cc1cc(C2CCCN2C(=O)c2ccccc2)on1 (configuration not stated) | inactive
21 | CCCCn1ccnc1C1CCCN(C(=O)c2ccccc2-c2ncn[nH]2)C1 (configuration not stated) | inactive
22 | Cc1nc2scc(CC(=O)NC(C)C)n2c(=O)c1-c1cc(C)n(-c2cccc(Cl)c2)n1 | inactive
23 | Cc1ncccc1C(=O)N1CC2CC(C1)[C@H]1CCCC(=O)N1C2 (some centres not stated) | inactive
24 | Cc1cccc(-c2cc(C3CCN(S(=O)(=O)c4ccc(C#N)cc4)CC3)[nH]n2)c1 | 14.1 µM (active)
25 | O=C(COc1ccc(NC(=O)C2CC2)cn1)NCc1ccc(F)cc1F | inactive

Row | Structure (SMILES) | Potency
26 | O=C(NCc1nnc2n1C(C(=O)NC1CC1)CC2)c1ccncc1 (configuration not stated) | inactive
27 | CN(C)c1ccc(CN2CCOC[C@H]2c2ncc(-c3cccc(F)c3)[nH]2)cc1 | inactive
28 | c1ccc(CN2CCNc3cc(NCc4cccnc4)ncc3C2)cc1 | 50.1 µM (active)
29 | CNC(=O)[C@@H]1CN(C(=O)c2n[nH]c3ccccc23)C[C@H]1COC | inactive
30 | C[S+](=O)([O-])N1CCC2(C1)N=C(c1ccccn1)C(=O)N2 (configuration not stated) | inactive
31 | NCC(=O)N1Cc2ccccc2CC2(CCCCN2CC2CCOCC2)C1 (configuration not stated) | inactive
32 | Cc1nn(-c2ccc(C(C)(C)C)cc2)c(C)c1[C@@H]1C=C[C@@H](NC(=O)c2ccco2)C1 | 35.5 µM (active)
33 | O=C(c1cccnc1)N1CCN(c2cc(-c3ccccc3)[nH]n2)CC1 | inactive
34 | Cc1ccccc1CNC(=O)CN1C(=O)C2(CCNCC2)Nc2ccccc21 | inactive
35 | Cc1ccccc1C(=O)N1CCC2(CC1)OCC(C(=O)N1CCOCC1)N2C(=O)c1cccc(F)c1 (configuration not stated) | inactive
36 | COC1CCOC2(CCN(C(=O)NCc3ccc(C)cc3)CC2)C1 (configuration not stated) | inactive
37 | COc1cc2c(cc1OC)C(CNC(=O)c1ccc(Cl)cc1)N(C(=O)Nc1ccccc1)CC2 (configuration not stated) | inactive
38 | CSc1ccc(-c2cccc(CN3CCC(N[S+](=O)([O-])c4cccs4)CC3)c2)cc1 | 12.6 µM (active)
39 | O=C1c2c(nc(COc3ccccc3)n2Cc2ccccc2)NCCN1Cc1cccc(Cl)c1 | 28.2 µM (active)
40 | O=C1NCCCCCN(C(=O)NCCc2ccccc2)[C@H]2CCC[C@@H]12 | inactive
41 | O=C(c1cn2cc(Cl)ccc2n1)N1CCc2nc(-c3ccccc3)[nH]c2C1 | inactive
42 | CN(C)C(=O)C1CN(C(=O)C2CCCC2)CC12CCOCC2 (configuration not stated) | inactive
43 | N#Cc1cccc(CN2CCCN(S(=O)(=O)c3ccccc3)CCC(=O)NCC2)c1 | inactive
44 | COc1cccc(F)c1C(=O)N1C[C@H](N)C[C@H]1C(=O)NC(C)C | inactive
45 | COc1ccccc1C(=O)N1CCc2nnc([C@@H]3C[C@@H](O)CN3C)n2CC1 | inactive
46 | Cc1ccc(C(=O)NC2CCN(c3ccc4nnc(C)n4n3)C2)cc1 (configuration not stated) | inactive
47 | C[C@@H]1CN(C(=O)CNS(=O)(=O)c2cccs2)C[C@@]1(O)C1CC1 | inactive
48 | O=C(NC1CCCC1)NC1CCN(c2ccc3nnc(-c4ccccc4)n3n2)CC1 | inactive
49 | CC(=O)N[C@@H]1CN(Cc2cn[nH]c2-c2ccc(F)cc2)C[C@H]1CO | inactive
50 | CC(=O)N1CCC(NC[C@@H]2C=C(C)[C@H](Cc3nc4ccccc4n3C)C[C@H]2C(C)C)CC1 | inactive

Row | Structure (SMILES) | Potency
51 | CC1=C[C@@H](CN2CCN(CCO)CC2)[C@H](C(C)C)C[C@H]1Cc1nnc(-c2ccc(C)cc2)o1 | 39.8 µM (active)
52 | CC(=O)NC1(C)CCN(Cc2cccc(-c3ccc(C(=O)c4ccccc4)cc3)c2)C1 (configuration not stated) | 35.5 µM (active)
53 | COCCOc1cc(=O)n2c(c1C(=O)NCc1ccccc1)CCOCC2 | inactive
54 | Cc1cnc(CC2CCN(S(=O)(=O)c3ccc(C#N)cc3)C2)n1Cc1ccccc1 (configuration not stated) | inactive
55 | CC(=O)N1CCN(c2cc(-c3noc([C@@H]4CCCN4C4CCC4)n3)ccn2)CC1 | inactive
56 | CCN1C(=O)COC[C@@H]1C(O)c1ccc(NC(=O)Cc2ccc(OC)cc2)cc1 (some centres not stated) | inactive
57 | CN(C)CCNC(=O)C(C)(C)Oc1nn(Cc2cccc(Cl)c2)c2ccccc12 | 10 µM (active)
58 | CCOc1ccc(NC(=O)Cn2c(N3CCOCC3)nc(COC)cc2=O)cc1 | inactive
59 | CC(=O)N1Cc2ccccc2CC2(CCN(Cc3cccnc3)CC2)C1 | inactive
60 | COC(=O)[C@@H]1C[C@@H](NC(=O)c2ccc(-c3nnn(C)n3)cc2)CN1C | inactive
61 | CCn1ncnc1CN1CCC2(CC1)CC(C(=O)O)N(C(C)=O)C2 (configuration not stated) | inactive
62 | CCOc1ncccc1CNC(=O)c1cc(S(N)(=O)=O)ccc1F | inactive
63 | CC1=C[C@@H](CNC2CC2)[C@H](C(C)C)C[C@H]1Cc1nnc(-c2ccc(C)cc2)o1 | 39.8 µM (active)
64 | COCCNC(=O)C(C)[C@@H]1CC[C@@]2(C)CC[C@H](NC(=O)c3ccccc3)[C@@H](C)[C@@H]2[C@H]1O (some centres not stated) | inactive
65 | O=C(c1cccc(F)c1)N1CCCC(CN2CCOCC2)CC1 (configuration not stated) | inactive
66 | CCNc1cc(N2CCC(CCC(=O)Nc3ccc(C)cc3C)CC2)ncn1 | inactive
67 | O=C(NC1CCCCC1)N1CCCCCC1c1nc(-c2cccnc2)no1 (configuration not stated) | inactive
68 | O=C(c1cnccn1)N1CCC[C@H](n2c(=O)n(CC3CC3)c3cccnc32)C1 | inactive
69 | Cn1ncc2c(C(=O)NCC(F)(F)F)cc(-c3ccccc3F)nc21 | inactive
70 | Cc1noc(CC2CCOC3(CCN(C(=O)c4ccc(C#N)cc4)CC3)C2)n1 (configuration not stated) | inactive
71 | CC(C)c1ccc(CNC(=O)CCn2ccn3nc4c(c3c2=O)CCCC4)cc1 | inactive
72 | O=C(NC1CCCCC1)N1CCCC(Cn2c(C3CC3)nc3cccnc32)C1 (configuration not stated) | inactive
73 | Cc1ccc(OCCC2CCN(C(=O)c3cnccc3C)C2)cc1 (configuration not stated) | inactive
74 | COc1ccc(O[C@H]2COCCN(Cc3nccn3C)C2)cc1 | inactive
75 | COC(=O)[C@@H]1C[C@H](NC(=O)c2cc(OC)nc(OC)n2)CN1C | inactive

Row | Structure (SMILES) | Potency
76 | Cc1ccnc(N2CC[C@@H]3[C@@H](CCC(=O)N3CCc3ccccn3)C2)n1 | inactive
77 | Cn1cnc(S(=O)(=O)N[C@H]2CCN(C(=O)c3ccco3)[C@H](C(=O)N[C@@H](Cc3cccs3)C(N)=O)C2)c1 | inactive
78 | O=C(Cn1nc(-c2ccco2)ccc1=O)NC1CCCc2c1[nH]c1c(Cl)cccc21 (configuration not stated) | inactive
79 | CC(=O)/C=C/C1=CC(C)(C)COc2ccc(O)cc21 | 25.1 µM (active)
80 | CCNC(=O)c1ccccc1-c1ccc(O)cc1 | inactive
81 | O=C([C@@H]1C[C@H](Oc2ccccc2)CN1S(=O)(=O)c1cccnc1)N1CCCC1 | inactive
82 | COc1ccccc1C(=O)NCc1ccnc2[nH]ccc12 | inactive
83 | O=C(NC[C@H]1COCc2nc3cc(C(F)(F)F)ccc3n21)c1cnccn1 | inactive
84 | O=C(NCCc1noc(C2CCCC2)n1)c1cc(F)c(F)cc1Cl | inactive
85 | CCN(C1CCOCC1)C1CN(C(=O)C2CC2)C1 | inactive
86 | CN(C)C[C@@H]1CN(S(C)(=O)=O)C[C@H]1NC(=O)c1cccc(F)c1 | inactive
87 | COc1ccccc1CN1C(=O)COC[C@@H]1[C@H](O)c1ccc(NC(=O)c2ccc(C#N)cc2)cc1 | 44.7 µM (active)
88 | O=C(O)CCn1ncc2cc(OC3CCN(C(=O)C4CCCC4)CC3)ccc21 | 44.7 µM (active)
89 | COc1ccc(CNC(=O)[C@@H]2Cc3cn(Cc4ccncc4)c4cccc(c34)[C@H](CC(C)C)N2)cc1 | 79.4 µM (active)
90 | CCOc1cc(C(=O)N2CCCN(c3cc(-c4ccccc4)[nH]n3)CC2)cc(OCC)c1OCC | inactive
91 | O=c1[nH]c(C2CCN(Cc3ccccc3)CC2)nc2ccc(F)cc12 | inactive
92 | O=c1cc(N2CCOCC2)oc2c(NCc3ccncc3)nccc12 | 44.7 µM (active)
93 | Cc1ccc(-c2noc([C@@H]3Cc4nc[nH]c4CN3Cc3cccc(C#N)c3)n2)cc1 | 100 µM (active)
94 | CCCN1CC(Oc2ccc(-c3noc(C4CC4)n3)cc2)C1 | inactive
95 | CCC(=O)N1Cc2ccccc2CC2(CCN(Cc3ccc(OC)cc3)C2)C1 (configuration not stated) | inactive
96 | CCN1CCN(C(=O)C2CCCCN2Cc2ccc(-c3cc(F)ccc3OC)cc2)CC1 (configuration not stated) | 35.5 µM (active)
97 | CC1(CNc2ccccc2)COc2ccc(C(=O)NCc3cccc(F)c3)cc2N1 (configuration not stated) | 39.8 µM (active)
